Results filed as inconclusive are left out. Entries that show only a call come without a potency. Active and inactive are the calls of the source. The call rests on the fitted dose curve; in most records, active means well fitted cell-killing curve with a large enough effect; inconclusive means small, poorly fitted or top-dose-only effect, or effect the other way; inactive means flat fitted curve, though single readings scatter.
test system: Hek293T; experiment: Primary qHTS to identify gynecologic anti-cancer compounds using libraries of approved drugs and bioactive compounds (AID 1345084); conditions: Gynecologic cancer cell panel viability, ATPlite luminescence, 48 h, control line for the selectivity index; series mostly up to 57.5 µM; further: nearly all actives have a fitted effect of over 55% in size
How it was run: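 In this quantitative HTS, cell killing is estimated from loss of ATP-dependent luciferase light. Cells see five compound concentrations over a 48 h exposure.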
Potency means the concentration at half of the fitted maximal effect.

SMILES	Potency
CCCCCCCCCCCCCCCCCC(=O)OCC(O)CO (stereo unspecified)	inactive
CN1[C@@H]2CC[C@H]1CC(OC(=O)c1c[nH]c3ccccc13)C2 (stereo partly specified)	inactive
CCCOC(C(=O)OC1CCN(C)CC1)(c1ccccc1)c1ccccc1	inactive
CO/N=C1\CN(c2nc3c(cc2F)c(=O)c(C(=O)O)cn3C2CC2)CC1CN (stereo unspecified)	inactive
COc1cc2c(cc1OC)C(C(C(=O)N(CCc1ccc(OC)c(OC)c1OC)CCc1ccc(OC)c(OC)c1OC)c1ccccc1)=NCC2 (stereo unspecified)	inactive
Oc1c(Cl)cc(Cl)cc1Sc1cc(Cl)cc(Cl)c1O	inactive
O=C1c2ccccc2C(=O)C1c1ccccc1	inactive
Cc1ccc(O)c2ncccc12	inactive
O=C(Nc1ccc(Oc2ccc(Cl)cc2)c(Cl)c1)c1cc(I)cc(I)c1O	inactive
CC(=O)[C@H]1CC[C@H]2[C@@H]3C[C@H](C)C4=CC(=O)CC[C@]4(C)[C@H]3[C@@H](O)C[C@]12C	inactive
O=C(OCC(O)CO)c1ccccc1Nc1ccnc2cc(Cl)ccc12 (stereo unspecified)	inactive
CCN1CCC[C@H]1CNC(=O)c1c(OC)ccc(Br)c1OC	inactive
CC(C)COC(=O)c1ccc(N)cc1	inactive
O=C1OCCN1/N=C/c1ccc([N+](=O)[O-])o1	inactive
Oc1ccc(O)cc1	inactive
C[C@]12C=CC(=O)C=C1CC[C@@H]1[C@@H]2[C@@H](O)C[C@@]2(C)[C@H]1CC[C@]2(O)C(=O)CO	inactive
O=C1OC(c2ccc(O)cc2)(c2ccc(O)cc2)c2ccccc21	inactive
NCCc1ccn[nH]1	inactive

SMILES	Potency
COc1cccc2c1C(=O)c1c(O)c3c(c(O)c1C2=O)C[C@@](O)(C(=O)CO)C[C@@H]3O[C@H]1C[C@H](N)[C@H](O)[C@H](C)O1	7.94 µM (active)
COC1=CC(=O)C[C@@H](C)[C@]12Oc1c(Cl)c(OC)cc(OC)c1C2=O	inactive
CC(CCc1ccccc1)NCC(O)c1ccc(O)c(C(N)=O)c1 (stereo unspecified)	inactive
C#C[C@]1(O)CC[C@H]2[C@@H]3CCc4cc(OC5CCCC5)ccc4[C@H]3CC[C@@]21C	inactive
CCCCC1=NC2(CCCC2)C(=O)N1Cc1ccc(-c2ccccc2-c2nn[nH]n2)cc1	inactive
O=C(CCN1CCC(c2ccccc2)C1)c1ccc2c(c1)OCCO2 (stereo unspecified)	inactive
C=CCc1ccc(O)c(OC)c1	inactive
C[C@]12CC[C@@H]3c4ccc(O)cc4CC[C@H]3[C@@H]1C[C@@H](O)[C@@H]2O	inactive
O=c1[nH]c(=O)n([C@H]2CCCO2)cc1F	inactive
C[C@]12CC[C@H]3[C@@H](CCC4=CC(=O)CC[C@@]43C)[C@@H]1CC[C@@H]2C(=O)CO	inactive
CC(=O)OCC(=O)NCCCOc1cccc(CN2CCCCC2)c1	inactive
OC[C@H]1O[C@@H](n2cnc3c(=S)nc[nH]c32)[C@H](O)[C@@H]1O	10 µM (active)
CCCCOc1ccc(OCCCN2CCOCC2)cc1	inactive
CC(C)n1nc(-c2cc3cc(O)ccc3[nH]2)c2c(N)ncnc21	3.98 µM (active)
CCCN1CCCC[C@H]1C(=O)Nc1c(C)cccc1C	inactive
CC(=O)Oc1ccc2c(c1)CC[C@@H]1[C@@H]2CC[C@]2(C)[C@@H](O)CC[C@@H]12	inactive
CC(C)(C)NC(=O)[C@@H]1CN(Cc2cccnc2)CCN1C[C@@H](O)C[C@@H](Cc1ccccc1)C(=O)N[C@H]1c2ccccc2C[C@H]1O	inactive
CC(Cc1cccc(C(F)(F)F)c1)NCCOC(=O)c1ccccc1 (stereo unspecified)	inactive

Source: PubChem BioAssay (NCATS)
